PubChem BioAssay AID2778 (National Center for Advancing Translational Sciences (NCATS), 2010)
Results filed as inconclusive are left out. Entries that show only a call come without a potency. The source made the active and inactive calls. The call rests on the fitted dose curve; in most records, active means well fitted inhibition curve with a large enough effect; inconclusive means small, poorly fitted or top-dose-only effect, or effect the other way; inactive means flat fitted curve, though single readings scatter.

Target: Menin (Homo sapiens) (UniProt O00255)
Sequence (O00255 whole entry, looked up): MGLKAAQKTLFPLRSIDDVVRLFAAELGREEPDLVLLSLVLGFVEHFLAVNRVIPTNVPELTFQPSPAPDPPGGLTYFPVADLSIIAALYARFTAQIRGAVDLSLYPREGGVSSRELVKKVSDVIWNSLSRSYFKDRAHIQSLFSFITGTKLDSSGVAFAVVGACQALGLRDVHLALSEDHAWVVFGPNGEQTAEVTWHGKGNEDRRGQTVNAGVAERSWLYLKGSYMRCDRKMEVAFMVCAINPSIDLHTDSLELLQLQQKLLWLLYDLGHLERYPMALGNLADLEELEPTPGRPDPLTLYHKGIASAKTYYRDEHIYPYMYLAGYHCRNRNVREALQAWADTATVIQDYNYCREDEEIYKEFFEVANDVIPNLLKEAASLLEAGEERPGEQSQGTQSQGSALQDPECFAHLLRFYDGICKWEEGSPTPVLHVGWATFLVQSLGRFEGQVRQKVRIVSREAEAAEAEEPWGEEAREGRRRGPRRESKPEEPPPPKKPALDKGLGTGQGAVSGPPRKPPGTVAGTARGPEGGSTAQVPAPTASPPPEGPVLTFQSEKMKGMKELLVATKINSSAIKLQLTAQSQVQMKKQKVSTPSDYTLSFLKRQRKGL
Assay: Confirmation of Inhibitors Targeting the Menin-MLL Interaction in MLL Related Leukemias: Confirmation in an HTRF (commercial TR-FRET) Assay using His-tagged menin and biotin-labeled MLL peptide
In short: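 Compounds were incubated 1 hr at ambient with a preformed His6-menin (200 nM)/biotinylated MLL-w.t. peptide (80 nM) complex in Tris pH 7.5 buffer; anti-His Eu-cryptate (3.5 nM) and SA-XL665 (10 nM) added, TR-FRET read after 1h.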
Potency means the concentration at half of the fitted maximal effect.

SMILES	Potency
CC1CN(c2c3c(nc4ncnn24)CCCC3)CC(C)O1 (stereo not given)	inactive
CCc1oc2ccccc2c1C(=O)c1cc(Br)c(O)c(Br)c1	inactive
O=C(CS)Nc1ccc2ccccc2c1	inactive
O=C(CSc1nnnn1-c1ccc(O)cc1)N1N=C(c2ccc3ccccc3c2)CC1c1ccccc1 (stereo not given)	inactive
CC(=O)c1ccc2c(c1)N(CCCN1CCC(CCO)CC1)c1ccccc1S2	inactive
COc1ccc(CCNCc2cc(C)n(-c3ccc(OC)cc3)c2C)cc1	inactive
COCCn1c(C)c(C)c2c(NCCc3ccccc3)ncnc21	inactive
CC(c1ccncn1)N(C)Cc1nc(-c2ccc(C(F)(F)F)cc2)no1 (stereo not given)	inactive
COc1ccccc1/C=C/C(=O)NC(=S)Nc1ccc(S(=O)(=O)N(C)c2ccccc2)cc1	inactive
CN(C)CCCOc1ccc2c(c1)Sc1ccccc1CC2=O	inactive
CCN1CCN(CC(=O)Nc2ccc(C(C)=O)cc2)CC1	inactive
CN(C)CCCNCC(=O)c1c(-c2ccccc2)n(C)c2ccccc12	inactive
NC(=O)C1CCN(C2=C(Cl)C(=O)c3ccccc3C2=O)CC1	inactive
Cc1ccc(C(C[N+](=O)[O-])c2c(C)[nH]n(-c3ccccc3)c2=O)cc1 (stereo not given)	inactive
CN[C@H]1[C@H](O)[C@@H](O[C@@H]2[C@H](O)[C@@H](O[C@H]3OC(CN)=CC[C@H]3N)[C@@H](N)C[C@H]2N)OC[C@@]1(C)O	inactive
O=C1C(=O)c2ncccc2-c2cccnc21	inactive
COc1cc(OC)c2ccc(=O)oc2c1C(CCN1CCOCC1)c1ccc(N(C)C)cc1 (stereo not given)	inactive
NC(=O)c1cc2ccccc2o/c1=N/NC(=O)c1cccc(F)c1	inactive

SMILES	Potency
O=C1CCNc2c(Cl)cc(Cl)cc21	inactive
CCOC(=O)N1CCN(CCC(=O)c2ccc(Br)cc2)CC1	inactive
Cc1[nH]nc(-c2ccc(OCc3cnn(-c4ccccc4)c3)c(C)c2O)c1Oc1ccccc1	inactive
Cc1cc2ccccc2nc1SCC(=O)Nc1nc(-c2ccccc2)cs1	inactive
Cc1ccc(NS(=O)(=O)c2csc(C(N)=O)c2)cc1C	inactive
CCc1cc2c(N3CCN(c4nnc(CC)s4)CC3)ncnc2s1	25.1 µM (active)
O=C(Nc1cc(Br)ccc1O)c1cc(-c2ccc3c(c2)OCO3)on1	inactive
c1ccc2c(c1)NCC1CCCN21 (stereo not given)	inactive
O=c1[nH]nc(Cc2ccc(-c3ccc(Cl)cc3)o2)c2ccccc12	inactive
CCCC(=O)NC(c1ccccc1Cl)c1ccc2cccnc2c1O (stereo not given)	inactive
CC(=O)c1c(O)cc(O)cc1CC(=O)O	inactive
O=C(Cn1c(=O)c2c3c(sc2n(Cc2ccccc2)c1=O)CCCC3)NCCO	inactive
CN1C[C@@H]2C[C@H]1CN2c1cc2c(cc1F)c(=O)c(C(=O)O)cn2C1CC1	inactive
N#Cc1ccc(Cl)cc1NC(=O)CNCc1cccs1	inactive
Cc1cc2cc(C(c3nnnn3CC3CCCO3)N3CCCc4ccccc43)c(=O)[nH]c2cc1C (stereo not given)	inactive
CCCNC(=O)c1ccc2c(=O)c(O)c(C)[nH]c2c1	inactive
COc1cc(O)c(C(=O)c2ccccc2)cc1O	inactive
